Experimental data: the supplement of paper PMC13380429

Test system: Vero E6 infected with SARS-CoV-2
Test: inhibition of SARS-CoV-2 cytopathic effect; higher = more antiviral protection, active = above 15
Conditions: 48 h

Measured: inhibition of SARS-CoV-2 cytopathic effect

Oc1cccc2cccnc12 [oxyquinoline]
inactive: 1 nM -1.21% | 8.33 nM -0.58% | 100 nM 0.04% | 833.33 nM 2.84% | 10000 nM -0.31%

CCOc1cc(C=O)ccc1O [ethyl-vanillin]
inactive: 1 nM -2.26% | 8.33 nM 2.03% | 100 nM -1.95% | 833.33 nM -0.96% | 10000 nM -1.21%

CO[C@H]1CC[C@H](N(c2cc(C3=CCCCC3)sc2C(=O)O)C(=O)[C@H]2CC[C@H](C)CC2)CC1
inactive: 1 nM 0.5% | 8.33 nM 0.07% | 100 nM -0.07% | 833.33 nM 0.31% | 10000 nM 0.21%

CN1C(=O)OC(C)(C)C1=O [trimethadione]
inactive: 1 nM -3.89% | 8.33 nM -1.8% | 100 nM -2.46% | 833.33 nM -3.14% | 10000 nM -1.97%

Fc1ccc2nc(CCC#Cc3ccccn3)cn2c1 [dipraglurant]
inactive: 1 nM 0.01% | 8.33 nM 0.17% | 100 nM 0.87% | 833.33 nM 1.2% | 10000 nM 2.02%

Cn1c(=O)cc(N2CCC[C@@H](N)C2)n(Cc2cc(F)ccc2C#N)c1=O [trelagliptin]
inactive: 1 nM -1.51% | 8.33 nM 0.34% | 100 nM 1.49% | 833.33 nM -0.45% | 10000 nM 3.01%

NC(=O)NO [hydroxyurea]
inactive: 1 nM 0.66% | 8.33 nM -0.23% | 100 nM 0.03% | 833.33 nM 0.46% | 10000 nM 1.29%

CCN[C@H]1C[C@H](C)S(=O)(=O)c2sc(S(N)(=O)=O)cc21 [dorzolamide]
inactive: 1 nM -0.7% | 8.33 nM -3.23% | 100 nM -4.56% | 833.33 nM -1.92% | 10000 nM -1.06%

O=C(CNC(=O)c1cccc(C(F)(F)F)c1)N[C@@H]1CCN(Cc2ccc(Cl)cc2)C1 [teijin-compound-1]
inactive: 1 nM -1.08% | 8.33 nM -0.19% | 100 nM 0.66% | 833.33 nM -1.99% | 10000 nM -4.88%

Cc1ccccc1C(=O)Nc1ccc(C(=O)N2CCCC(N(C)C)c3ccccc32)cc1 (stereo not given) [mozavaptan]
inactive: 1 nM 0.68% | 8.33 nM 1.45% | 100 nM 3.31% | 833.33 nM -0.56% | 10000 nM -5.53%

CCc1cccc(N(C)C(=N)Nc2cccc3ccccc23)c1 [aptiganel]
inactive: 1 nM 1.52% | 8.33 nM 1.91% | 100 nM 1.39% | 833.33 nM -2.33% | 10000 nM -4.82%

C=CCc1ccc(O)c(-c2ccc(O)c(CC=C)c2)c1 [honokiol]
inactive: 1 nM 0.73% | 8.33 nM -0.89% | 100 nM -1.94% | 833.33 nM -0.06% | 10000 nM -0.26%

NC(=O)c1cnccn1 [pyrazinamide]
inactive: 1 nM -9.22% | 8.33 nM -8.44% | 100 nM -5.67% | 833.33 nM -9.11% | 10000 nM -9.96%

CC[C@H](CO)Nc1nc(NCc2ccccc2)c2ncn(C(C)C)c2n1 [roscovitine]
inactive: 1 nM 1.02% | 8.33 nM 2.46% | 100 nM -0.4% | 833.33 nM -1.46% | 10000 nM -0.57%

c1cc(Nc2cc(C3CC3)n[nH]2)nc(Nc2ccc3[nH]cnc3c2)n1
inactive: 1 nM -2.31% | 8.33 nM -1.82% | 100 nM -0.35% | 833.33 nM -0.79% | 10000 nM 5.62%

O=C(Nc1ccccc1)c1ccccc1O [salicylanilide]
inactive: 1 nM -4.46% | 8.33 nM -2.22% | 100 nM -1.24% | 833.33 nM 1.14% | 10000 nM 0.54%

CCCCOC(=O)c1ccc(N)cc1 [butamben]
inactive: 1 nM 3.03% | 8.33 nM 2.87% | 100 nM 2.37% | 833.33 nM 6.53% | 10000 nM 2.78%

CN1CCN(CCc2ccc(Cl)c(Cl)c2)CC1
inactive: 1 nM 0.05% | 8.33 nM 3.18% | 100 nM -0.38% | 833.33 nM 0.92% | 10000 nM -1.14%

COc1cc(-c2cc(-c3cccc(O)c3)cnc2N)cc(OC)c1OC
inactive: 1 nM -0.86% | 8.33 nM -1.83% | 100 nM -1.83% | 833.33 nM 1.55% | 10000 nM 2.09%

CC[C@@H](Nc1c(Nc2cccc(C(=O)N(C)C)c2O)c(=O)c1=O)c1ccc(C)o1 [navarixin]
inactive: 1 nM -0.8% | 8.33 nM 1.26% | 100 nM 0.77% | 833.33 nM 1.8% | 10000 nM -2.11%

COc1ccc(-c2nc(C(=O)N3CCN(C)CC3)sc2-c2ccc(OC)cc2)cc1
inactive: 1 nM -2.34% | 8.33 nM -0.77% | 100 nM -0.57% | 833.33 nM -2.37% | 10000 nM 0.19%

CN(C)c1cccc(-c2c3c(=O)n(-c4ccccc4Cl)[nH]c3cc(=O)n2C)c1
inactive: 1 nM -1.01% | 8.33 nM 2.2% | 100 nM 0.39% | 833.33 nM -1.67% | 10000 nM 9.86%

NC(CO)(CO)CO [trometamol]
inactive: 1 nM -0.18% | 8.33 nM -2.53% | 100 nM -0.26% | 833.33 nM 2.08% | 10000 nM 4.11%

O=C(O)CCCCCCNC1c2ccccc2CCc2ccccc21 [amineptine]
inactive: 1 nM -0.8% | 8.33 nM -0.3% | 100 nM -1.15% | 833.33 nM -1.42% | 10000 nM -0.04%

Cc1cnc(Nc2ccc(N3CCN(C)CC3)cc2)nc1Nc1cccc(S(=O)(=O)NC(C)(C)C)c1
inactive: 1 nM -0.35% | 8.33 nM -0.73% | 100 nM 0.51% | 833.33 nM -7.25% | 10000 nM -21.1%

CCC1=C[C@@H]2CN(C1)Cc1c([nH]c3ccccc13)[C@@](C(=O)OC)(c1cc3c(cc1OC)N(C)[C@H]1[C@@](O)(C(=O)OC)[C@H](OC(C)=O)[C@]4(CC)C=CCN5CC[C@]31[C@@H]54)C2 [vinorelbine]
inactive: 1 nM -1.63% | 8.33 nM -1.57% | 100 nM -1.35% | 833.33 nM -2.48% | 10000 nM -3.81%

CC1CCN(C(c2ccc(F)cc2)c2ccc(C(C)C(=O)O)cc2-c2ccc(C(F)(F)F)cc2)CC1 (stereo not given)
inactive: 1 nM 3.01% | 8.33 nM -0.54% | 100 nM -0.83% | 833.33 nM -0.11% | 10000 nM -6.62%

CCc1oc2ccccc2c1C(=O)c1cc(Br)c(O)c(Br)c1 [benzbromarone]
inactive: 1 nM -1.45% | 8.33 nM 0.69% | 100 nM -2.5% | 833.33 nM -0.89% | 10000 nM 0.48%

N[C@H]1C[C@@H]1c1ccccc1 (racemic) [tranylcypromine]
inactive: 1 nM 0.8% | 8.33 nM -0.11% | 100 nM -0.1% | 833.33 nM 0.19% | 10000 nM 2.21%

O=C1CCC[C@@H]2[C@H]3CCC[N+]4([O-])CCC[C@@H](CN12)[C@@H]34 (stereo not given in full) [oxymatrine]
inactive: 1 nM 2.76% | 8.33 nM 1.55% | 100 nM 1.11% | 833.33 nM 0.79% | 10000 nM -1.71%

C=CC(=O)Nc1cccc(Oc2nc(Nc3ccc(N4CCN(C)CC4)cc3)nc3ccsc23)c1 [olmutinib]
inactive: 1 nM -1.91% | 8.33 nM 3.26% | 100 nM 11.6% | 833.33 nM -12% | 10000 nM -10.1%

Fc1ccc([C@@H]2CCNC[C@H]2COc2ccc3c(c2)OCO3)cc1 [paroxetine]
inactive: 1 nM -4.2% | 8.33 nM -2.01% | 100 nM -2.05% | 833.33 nM -1.89% | 10000 nM -13.1%

CCOCc1cc(OC)c(-c2ccc(C[C@H](NC(=O)c3c(F)cccc3F)C(=O)O)cc2)c(OC)c1 [firategrast]
inactive: 1 nM 2.19% | 8.33 nM -0.43% | 100 nM 0.01% | 833.33 nM -0.69% | 10000 nM -2.41%
